Screening data: PubChem, Bradner/Qi Labs at DFCI
Many of the other results were omitted from the sample, so hits are more common in it than they were.
CBX7 AlphaScr – CBX7 inhibition, primary AlphaScreen; O95931; AlphaScreen His6-CBX7 / biotin-H3K27me3 peptide binding; hits give low values; normalised signal (fraction of DMSO) (concentration not given with the values); 66,000 tested, 1.1% active; AID 1224903; in the data active = normalised signal below about 0.5
Target sequence (O95931 whole entry, looked up): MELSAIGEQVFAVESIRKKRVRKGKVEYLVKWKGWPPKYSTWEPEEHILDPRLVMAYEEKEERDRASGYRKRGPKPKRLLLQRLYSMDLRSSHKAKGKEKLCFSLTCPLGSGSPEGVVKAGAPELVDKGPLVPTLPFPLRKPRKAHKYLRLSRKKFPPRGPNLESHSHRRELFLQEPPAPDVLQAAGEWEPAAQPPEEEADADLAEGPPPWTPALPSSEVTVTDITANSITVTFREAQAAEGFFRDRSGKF
Numbers stand for hits; i = inactive.

SMILES	CBX7 AlphaScr
CCn1c(SCC(=O)Nc2ccccc2)nnc1-c1cccnc1	i
Cc1cccc(-n2ccnc2SCC(=O)Nc2ccc(F)cc2)c1C	i
O=C(O)c1ccc(Nc2nc(-c3ccccn3)cs2)cc1	0.18
COc1ccc(-c2nnc(Nc3ccc(Cl)c(Cl)c3)c3ccccc23)cc1	i
Cc1c(NC(=O)c2ccccc2F)cccc1-c1nc2ccccc2s1	i
CCc1ccc(-c2nc(CN3CCC(C(=O)NCCN(C)C)CC3)c(C)o2)cc1	i
CCOc1ccccc1C(=O)N1CC(=O)Nc2ccc(Br)cc2C1c1ccc(F)cc1 (centres undefined)	i
O=c1[nH]c2ccc(S(=O)(=O)Nc3ccc(F)cc3)cc2[nH]1	i
Cc1ccc(C)c(N2CCN(c3nc4ccccc4nc3C(F)(F)F)CC2)c1	i
Cc1ccc(C)c(-c2csc(Nc3ncccn3)n2)c1	i
CCCCN(C)S(=O)(=O)c1ccc(C(=O)Nc2nnc(C3CC3)o2)cc1	0.034
COc1ccc(OC)c(Nc2nc(-c3ccccn3)cs2)c1	0.38
CCc1cc2c(=O)c(-c3nc4ccccc4n3C)c(C)oc2c(CN2CCCCC2)c1O	i
N#Cc1nc(COc2ccc(Cl)cc2)oc1NCc1cccnc1	i
Cc1nc2ccccn2c1-c1csc(Nc2ccc(Br)cc2Br)n1	i
CCc1ccc(C(=O)CC2(O)C(=O)N(Cc3ccc(Cl)cc3)c3ccccc32)cc1 (centres undefined)	0.42
Cc1ccc(Cn2cnc3c(nnn3Cc3ccc(C)cc3)c2=O)cc1	i
O=C(CN1C(=O)CSc2ccccc21)NC1CCCCC1	i
COc1ccc(C2c3c(-c4ccccc4)n[nH]c3C(=O)N2c2ccccc2)cc1 (centres undefined)	0.38
Cc1sc2ncn(CC(=O)NCC(=O)N3CCC(Cc4ccccc4)CC3)c(=O)c2c1C	i
CC(C)(C)NCC(=O)Nc1c2c(nc3c1CCC3)CCCC2	i
c1ccc2c(N3CCC(N4CCCCC4)CC3)nnc(Cc3ccncc3)c2c1	i
CCCCN(CCCC)S(=O)(=O)c1ccc(C(=O)Nc2nnc(-c3ccc(Cl)s3)o2)cc1	i
CNCC(=O)Nc1c2c(nc3c1CCC3)CCCC2	0.49
COc1ccc(NC2c3ncccc3C(=O)N2Cc2ccc(F)cc2)cc1Cl (centres undefined)	i
SMILES	CBX7 AlphaScr
COc1ccc(OC)c(-c2nc3ccccc3nc2-c2ccccc2)c1	i
COc1ccc(-c2csc(Nc3ccc(O)cc3)n2)cc1OC	i
CCOc1ccc(-c2nnc(Nc3ccc(O)cc3)c3ccccc23)cc1	i
COc1ccc(NC(=O)c2ccc(CNc3c(N4CCCCC4)c(=O)c3=O)cc2)cc1OC	i
COc1ccccc1NC(CNS(=O)(=O)c1ccccc1)c1ccccc1 (centres undefined)	0.47
CCN1CCCc2cc(CN(CCN3CCOCC3)C(=O)Nc3ccc(Cl)cc3)ccc21	i
CN(C)S(=O)(=O)c1ccc(C(=O)Nc2nnc(-c3ccc(F)cc3)o2)cc1	0.044
c1ccc2cc(-c3csc(Nc4ccc5c(c4)OCO5)n3)ccc2c1	0.5
Cc1cccc(Nc2nc(-c3ccc(Cl)cc3)cs2)c1	i
COc1cc2c(c(OC)c1)C(c1cccc(Oc3ccccc3)c1)CC(=O)N2 (centres undefined)	i
COc1ccccc1Nc1nc(C)nc2sc(C)c(C)c12	i
Cc1ccc(C)c(-c2csc(Nc3ccc4c(c3)OCO4)n2)c1	0.35
CC1CCCC(NC(=O)CN2C(=O)CSc3ccc(S(=O)(=O)N4CCOCC4)cc32)C1C (centres undefined)	i
O=C1Nc2cc(Cl)ccc2Oc2cc([N+](=O)[O-])cc(Oc3ccccc3)c21	i
COc1ccc(-c2nn(C)c3sc(C(=O)NCCCN4CCCCCC4)cc23)cc1OC	i
COCCn1c(SCC(=O)Nc2ccccc2C)nnc1-c1c[nH]c2ccccc12	i
Cc1ccccc1NC(=O)c1nc[nH]c1C(=O)Nc1ccccc1C	i
Cc1c(NC(=O)c2ncn[nH]2)cccc1-c1nc2ccccc2s1	0.18
COc1cc(OC)cc(-c2nnc(NC(=O)c3ccc(S(=O)(=O)N4CCCCCC4)cc3)o2)c1	i
Clc1ccc(-c2nc3ncccn3c2Nc2ccc3c(c2)OCCO3)cc1	i
CCOc1ccc2nc(N3CCCC(C(=O)N4CCN(c5ccccc5)CC4)C3)sc2c1 (centres undefined)	i
COc1cccc(NC(=O)C(=O)NCCCn2ccnc2)c1	i
COc1ccc(Nc2oc(COc3ccccc3F)nc2C#N)cc1	i
CCOc1ccc2nc(N3CCCC(C(=O)N4CCN(c5cccc(C)c5)C(C)C4)C3)sc2c1 (centres undefined)	0.494
COc1ccc(-c2csc(Nc3cccc(C(C)=O)c3)n2)cc1OC	i
SMILES	CBX7 AlphaScr
CCOc1ccc(-n2cc(C(=O)NCCCN(CC)CC)c3cc(OC)c(OC)cc3c2=O)cc1	i
Cc1ccc(NC2c3ncccc3C(=O)N2Cc2ccc(F)cc2)cc1 (centres undefined)	0.44
CCN(CC)S(=O)(=O)c1ccc(C(=O)Nc2nnc(-c3cccs3)o2)cc1	i
Cc1nc(Nc2ccccc2F)c2c(C)c(C)sc2n1	0.474
CCOC(=O)c1cnc2cc(Cl)c(OC)cc2c1Nc1ccc(C(C)C)cc1	i
Cc1cc(NC(=O)CNC2CCCCC2)c2ccccc2n1	i
O=C(Nc1cccnc1)c1nn2c(C(F)(F)F)cc(-c3ccc(F)cc3)nc2c1Cl	i
CC(=O)c1cccc(Nc2nc(-c3ccccn3)cs2)c1	0.38
Cc1cc(NC(=O)CSc2nnc(CNC(=O)COc3ccc(Cl)cc3)o2)no1	0.207
O=C(O)c1cccc(Nc2nc(-c3ccncc3)cs2)c1	i
CCC(C)NC(=O)C1c2ccccc2C(=O)N1Cc1ccc(OC)cc1 (centres undefined)	i
COc1ccc(-n2cnc3cc(NS(=O)(=O)c4ccccc4)ccc32)cc1	i
Fc1ccc(Nc2nnc(Cc3ccncc3)c3ccccc23)cc1	i
Cc1ccc(CC(=O)Nc2nnc(C(C)C)s2)cc1	i
O=C(NC1CCN(Cc2ccccc2)CC1)C1c2ccccc2C(=O)N2CCc3ccccc3C12 (centres undefined)	i
CCc1ccc(NC2c3ccccc3C(=O)N2c2ccc(Cl)cc2)cc1 (centres undefined)	i
O=C(Nc1nc(-c2ccncc2)cs1)c1ccc(S(=O)(=O)N2CCCCC2)cc1	i
CCOc1ccc(Nc2nc(-c3ccc(Cl)c(Cl)c3)cs2)cc1	i
Cc1cc(N2CCc3ccccc32)n2nc(C)c(-c3ccc(Cl)cc3)c2n1	i
Cc1cccc(CN2CCN(CC(=O)NCc3ccc(Cl)c(Cl)c3)C2=O)c1	i
Cc1cc(NS(=O)(=O)c2ccc(N3CCCC3=O)cc2)no1	i
O=C(Nc1nnc(C2CC2)o1)c1ccc(S(=O)(=O)N2CCOCC2)cc1	0.44
Cc1noc(/C=C/c2cccs2)c1S(=O)(=O)N1CCCC(C(=O)N2CCCCC2)C1 (centres undefined)	i
Oc1ccc(-c2nc(-c3ccccc3)c(-c3ccc(F)cc3)[nH]2)cc1O	i
CC(C)(C)n1cnc2cc(NCc3cccc4ccccc34)ccc21	i
SMILES	CBX7 AlphaScr
CN(c1ccccc1)S(=O)(=O)c1ccc(C(=O)Nc2nnc(-c3ccc(Cl)s3)o2)cc1	0.39
CC(=O)Nc1ccc(Nc2nc(-c3c(C)nc4ncccn34)cs2)cc1	i
COc1ccc(-c2[nH]c(-c3cc(OC)c4c(c3)OCO4)nc2-c2ccccc2)cc1	i
COc1ccc(-c2nnc(NC(=O)c3ccc(S(=O)(=O)N4CC(C)CC(C)C4)cc3)o2)c(OC)c1 (centres undefined)	i
CCc1nnc(NC(=O)c2ccc(S(=O)(=O)N3CCCC(C)C3)cc2)o1 (centres undefined)	i
Cc1cccc(-c2nc(CN3CCCC(C(=O)NC4CCC(C)CC4)C3)c(C)o2)c1 (centres undefined)	i
